In PubChem BioAssay (EPA / NIEHS) one finds outcome and AC50 data, which are given here for 39 compounds.

Some structures have more than one record in an assay (separate samples or runs), and their calls can disagree. Calls of active or inactive are those of the source. The calls were made as follows: active = hit-call score of the fitted dose curve at least 0.9, where 1 is the maximum; inactive = score below 0.9.

This assay is described as follows: BSK_LPS_SRB: Viability Assessment in the BioMAP Diversity Plus: LPS Assay (AID 2283079).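 Also: fitted in both directions against DMSO so loss or gain of signal counts.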 Conditions: primary human HUVEC with PBMC. As for the experimental part:
BSK_LPS is a cell-based, multiplexed-readout assay that uses umbilical vein endothelium and peripheral blood mononuclear cells, a human vascular primary cell co-culture, with measurements taken at 24 hours after chemical dosing in a 96-well plate.BSK_LPS_SRB is an assay component measured in the BSK_LPS assay. It measures 0.1% sulforhodamine related to cell death using Sulforhodamine staining technology.Data from the assay component BSK_LPS_SRB was analyzed into 1 assay endpoint. This assay endpoint, BSK_LPS_SRB, was analyzed with bidirectional fitting relative to DMSO as the negative control and baseline of activity. Using a type of viability reporter, gain or loss-of-signal activity can be used to understand changes in the signaling. Furthermore, this assay endpoint can be referred to as a primary readout, because this assay has produced multiple assay endpoints where this one serves a signaling function. To generalize the intended target to other relatable targets, this assay endpoint is annotated to the cell morphology intended target family, where the subfamily is cell conformation.
The levels of cell surface (or secreted, indicated by the prefix "s") biomarker endpoints were measured by ELISA. Overt cytotoxicity to cells in confluent adherent cultures (all systems other than the BT system) was assessed by measuring total protein levels using sulforhodamine B (SRB) staining in parallel cultures at the time of biomarker measurements, indicated as SRB endpoints. For proliferation assays for adherent cell types, individual cell types are cultured at sub-confluence and relative cell numbers quantified by SRB staining at time points optimized for each system (48 h: 3C and CASM3C systems; 72 h: BT and HDF3CGF systems; 96 h: SAg system). SRB was performed by staining cells with 0.1% SRB after fixation with 10% TCA and reading wells at 560 nm.Viability and proliferation of PBMC (T cells) was quantified by Alamar Blue reduction for the SAg and BT systems. For PBMC viability (referred to as PBMC Cytotoxicity within the assay endpoint names), cells were plated (75,000/well in a 96-well plate) and then chemical samples added for 1 h before addition of activators, SEB and TSST-1 (20 ng/mL final concentration each). Cells were incubated for 90 h. Then, Alamar Blue (20 uL/well) (Invitrogen, Cat DAL1100) was added for 6 h, and the plates were read with a fluorescence microplate reader at 546/580 nm (excitation/emission). For PBMC proliferation, cells were plated and activated as above but incubated for only 16 h prior to addition of Alamar Blue. Plates were read after 6 h.
In the case of `Nc1cccc2ccccc12`, the outcome was inactive. For `CCC(C)(C)c1ccc(O)c(C(C)(C)CC)c1`, the concentration at half-maximal activity (AC50) is 15 µM (active). In the case of `ClC1(Cl)C2(Cl)C3(Cl)C4(Cl)C(Cl)(Cl)C5(Cl)C3(Cl)C1(Cl)C5(Cl)C24Cl` (stereo not given), the outcome was inactive.

As to `C(=NC1CCCCC1)=NC1CCCCC1`, the AC50 was 32.8 µM (active). On to `Cc1ccccc1N`, for which the outcome was inactive. In the case of `COC(=O)c1sccc1S(=O)(=O)NC(=O)Nc1nc(C)nc(OC)n1`, the outcome was inactive. Still for that read-out and setting: under `CCCCCCCCC(=O)NCc1ccc(O)c(OC)c1` stands “inactive”. As to `CC(C)(C)c1cc(O)ccc1O`, the AC50 was 28.5 µM (active). Still for that read-out and setting: as for `CC(=O)[O][Hg][c]1ccccc1`, the figure is 1.09 µM (active).

For the compound `COP(=S)(OC)Oc1ccc(Sc2ccc(OP(=S)(OC)OC)cc2)cc1`, the concentration at half-maximal activity (AC50) is 13.7 µM (active). Consider `CC(C)c1ccc(CO)cc1`, for which the outcome was inactive. Same read-out and setting: as for `Cn1sc(Cl)cc1=O`, the entry is “inactive”. On to `COP(=S)(OC)Oc1c(Cl)cc(C)cc1Cl`, for which the AC50 was 27.7 µM (active). With `O=c1[nH]c(=O)[nH]c(=O)[nH]1`, the result was inactive.

For the compound `Nc1ncc([N+](=O)[O-])s1`, the result was inactive. Turning to `CCOC(=O)/C=C(C)/C=C/C[C@@H](C)CCCC(C)C`, the concentration at half-maximal activity (AC50) was 38.7 µM (active). As for `BrCCBr`, the result was inactive.

For `CCOP(=S)(OCC)Oc1nc(Cl)c(Cl)cc1Cl`, the outcome was inactive. On the same count and under the same terms, as for `COP(=S)(OC)Oc1cc(Cl)c(Cl)cc1Cl`, the entry is “inactive”.

As for `O=C(O)C(F)(F)C(F)(F)C(F)(F)C(F)(F)C(F)(F)C(F)(F)C(F)(F)C(F)(F)C(F)(F)C(F)(F)F`, the result was inactive and the AC50 is 34.8 µM (active). For `CCC(=O)C(CC(C)N(C)C)(c1ccccc1)c1ccccc1` (stereo not given), the outcome was inactive. The same measure, in the same setting: as for `O=S(=O)(c1ccc(Cl)cc1)c1ccc(Cl)cc1`, the entry is “inactive”. As for `C[C@]12CCC(=O)C[C@@H]1CC[C@@H]1[C@@H]2CC[C@]2(C)[C@@H](O)CC[C@@H]12`, the AC50 is 19.8 µM (active). Still for that read-out and setting: as for `CC(C)(C)CC(C)(C)c1ccc(O)cc1`, the figure is 12.9 µM (active).

For `O=C(O)C(Cl)(Cl)Cl`, the result was inactive. Regarding `CC(C)(c1ccccc1)c1ccc(O)c(C(C)(C)c2ccccc2)c1`, the half-maximal activity concentration (AC50) is 12.7 µM (active).

Take `CCOP(=S)(OCC)SCSP(=S)(OCC)OCC`: the outcome was inactive. On the same count and under the same terms, under `CC(=O)C(Cl)C(=O)N(C)C` (stereo not given) stands “inactive”. For `O=C(Nc1ccc2[nH]ccc2c1)c1cc2cc(F)ccc2n1Cc1cccc(F)c1`, the AC50 is 13.2 µM (active).

For the compound `ClC1=C(Cl)[C@]2(Cl)[C@H]3[C@H]([C@H]4C=C[C@H]3C4)[C@@]1(Cl)C2(Cl)Cl`, the AC50 was 5.73 µM (active).

`CC1(C)Cc2cccc(O)c2O1`: the result was inactive. Still for that read-out and setting: as for `CC(=O)OC(c1ccccc1)C(Cl)(Cl)Cl` (stereo not given), the entry is “inactive”. In the case of `Oc1c(I)cc(I)cc1I`, the AC50 is 20 µM (active). Take `CCNc1nc(NC(C)(C)C)nc(SC)n1`: the outcome was inactive. As to `C[C@@H]1C[C@@H]([C@H](O)CC2CC(=O)NC(=O)C2)C(=O)[C@@H](C)C1`, the AC50 was 6.14 µM (active). Same read-out and setting: as for `ClC(Cl)=C(Cl)C(Cl)=C(Cl)Cl`, the figure is 3.97 µM (active); as for `Nc1ccc(-c2ccc(N)c(Cl)c2)cc1Cl`, 7.78 µM (active). For `CN(C)N=O`, the outcome was inactive.

Take `COC[C@H](C)N(C(=O)CCl)c1c(C)csc1C`: the result was inactive.
